In PubChem BioAssay AID1376 (SRMLSC, 2008):
Among all 220,000 compounds or so, about 530 (0.24%) were called active. No stated cut-off is given here; in the data, active means inhibition above about 13%; inconclusive means no clear call, values can overlap the other calls; inactive means below that. Many of the other results were omitted from the sample, so actives are more common in it than they were. Results with a measured potency or affinity are listed apart.

target: Bifunctional protein GlmU (Mycobacterium tuberculosis (strain ATCC 25618 / H37Rv)) (UniProt P9WMN3); test: inhibition of mycobacterial GlmU enzyme – biochemical, glucosamine-1-phosphate acetyltransferase (AID 1376);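 further: 0% = complete reaction with vehicle and 100% = reaction without substrate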; details: M. tuberculosis GlmU acetyltransferase enzyme assay; stronger effect = higher value;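 tested at 30 µM in the primary screen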
Sequence (P9WMN3 whole entry, looked up): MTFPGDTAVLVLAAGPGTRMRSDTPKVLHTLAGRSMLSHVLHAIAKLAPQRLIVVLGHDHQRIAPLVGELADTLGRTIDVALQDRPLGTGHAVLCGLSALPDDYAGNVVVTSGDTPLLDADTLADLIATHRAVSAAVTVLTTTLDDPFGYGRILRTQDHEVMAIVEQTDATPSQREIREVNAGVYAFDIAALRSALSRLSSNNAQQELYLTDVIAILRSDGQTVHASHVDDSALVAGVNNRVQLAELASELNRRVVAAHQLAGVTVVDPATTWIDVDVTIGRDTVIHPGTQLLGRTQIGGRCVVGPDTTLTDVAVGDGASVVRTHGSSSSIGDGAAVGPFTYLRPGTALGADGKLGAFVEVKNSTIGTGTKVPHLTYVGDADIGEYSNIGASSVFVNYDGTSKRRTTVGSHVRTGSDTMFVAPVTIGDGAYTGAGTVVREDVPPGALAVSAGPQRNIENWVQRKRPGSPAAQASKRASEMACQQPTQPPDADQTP

Row | SMILES | inhibition
1 | COC(=O)c1cc(Cl)nc2ccccc12 | 5.71% (inactive)
2 | O=c1cc[nH]c2c(C(F)(F)F)cccc12 | 2.39% (inactive)
3 | CCCCNC(=O)c1ccc(S(=O)(=O)c2ccc(Cl)cc2)c(NC(C)=O)c1 | 14% (active)
4 | Cn1nnc(CC[N+](C)(C)C)n1 | -0.54% (inactive)
5 | Cc1cccc(N=C2NC(=O)/C(=C/C=C/c3ccco3)S2)c1 | 13.5% (active)
6 | Nc1nc2ccccc2cc1S(=O)(=O)c1ccccc1 | -5.35% (inactive)
7 | COc1cc2c(cc1NS(=O)(=O)N1CCCCC1)oc1ccccc12 | 14.6% (active)
8 | COc1cc2nc(C3CCC3)n(NC(=O)C3CCC(OC)CC3)c(=O)c2cc1OC (stereo unspecified) | 0.09% (inactive)
9 | O=C(CSc1nnc(-c2ccncc2)o1)NC1C2CC3CC(C2)CC1C3 (stereo unspecified) | 1.35% (inactive)
10 | CC(C(=O)NN)n1nnc(N2CCOCC2)n1 (stereo unspecified) | -4.73% (inactive)
11 | CSc1ccccc1NC(=O)Nc1ccc(Cl)cc1 | 1.07% (inactive)
12 | Cc1cccc(Cn2c(N3CCc4ccccc4C3)nc3c2c(=O)[nH]c(=O)n3C)c1 | 2.16% (inactive)
13 | Oc1ccc(NCc2ccccc2OCc2ccccc2F)cc1 | 1.2% (inactive)
14 | O=C(CSc1nnc(-c2ccco2)c(-c2ccco2)n1)c1ccccc1 | 0.16% (inactive)
15 | NS(=O)(=O)c1cccc(NC(=O)CN2CCc3ccccc32)c1 | -0.92% (inactive)
16 | Cc1c(N=Nc2c(-c3ccc([N+](=O)[O-])cc3)[nH]n(C(N)=S)c2=O)cccc1[N+](=O)[O-] | 14.5% (active)
17 | CC(=O)N(C)N1c2ccccc2CCc2ccccc21 | -8.48% (inactive)
18 | CN(CCC1CCOCC1)Cc1nc(Cc2ccccc2F)no1 | 3.72% (inactive)
19 | Nc1c(C(=O)c2ccc(F)cc2)oc2ccccc12 | 1.74% (inactive)
20 | CCOC(=O)C1=C(C)NC(=O)NC1c1c(C)nn(-c2ccccc2)c1Cl (stereo unspecified) | 15.1% (active)
21 | CCc1c(C)sc(NC(=O)c2ccco2)c1C(=O)N1CCCCC1 | 0.95% (inactive)
22 | CC1Cc2ccccc2N1C(=O)C1CCCN(S(=O)(=O)c2cccc3cccnc23)C1 (stereo unspecified) | -0.65% (inactive)
23 | CCNc1nc(N2CCCCC2)nc(-n2nnc(C(=O)OCC)c2C)n1 | 13.5% (active)
24 | CCN1C(=O)CC(N2CCOCC2)C1=O (stereo unspecified) | -3.77% (inactive)

Row | SMILES | inhibition
25 | Cc1cc([N+](=O)[O-])ccc1N=Nc1c(N)[nH]n(-c2ccccc2)c1=O | -3.05% (inactive)
26 | Cc1ccccc1NC(=S)N(CCN(C)C)C(C)c1ccco1 (stereo unspecified) | -1.1% (inactive)
27 | O=C(O)Cn1nc(-c2ccc(F)cc2)oc1=O | -1.78% (inactive)
28 | CCO/C(C)=C1/SC(=S)NC1=O | -6.59% (inactive)
29 | C/C(=N\NC(=O)c1cccc(Cl)c1)c1cccc(NC(=O)c2ccco2)c1 | 4.79% (inactive)
30 | CCOc1cc(/C=C2/C(=O)ON=C2C)ccc1OCc1ccccc1F | -0.49% (inactive)
31 | N#Cc1cc(C(=O)c2cc(Cl)ccc2O)cn(CC2CCCO2)c1=O (stereo unspecified) | 1% (inactive)
32 | COc1ccc(OC)c(NC(=O)COC(=O)c2ccc(S(=O)(=O)N3CCOCC3)cc2)c1 | 14.5% (active)
33 | O=C(c1ccc([N+](=O)[O-])cc1[N+](=O)[O-])N1CCCC1 | 2.34% (inactive)
34 | COc1ccc(-c2noc3c2-c2nc(-c4ccc(C)cc4)sc2CC3)cc1 | 6.62% (inactive)
35 | Cc1oc2c(C)c(O)ccc2c(=O)c1-c1cnn(-c2ccccc2)c1 | -1.79% (inactive)
36 | O=C(O)C(Cl)Cl | 2.18% (inactive)
37 | c1ccc2oc(NC3=NCN(C4CCCCC4)CN3)nc2c1 | 0.06% (inactive)
38 | CCCc1ccc(C(=O)NNC(=O)c2ccc(Cl)cc2)cc1 | 17.1% (active)
39 | COc1ccc(Nc2ccc(N3C(=O)CCC3=O)cc2[N+](=O)[O-])cn1 | 2.73% (inactive)
40 | COC(=O)c1ccccc1NC(=O)/C=C/c1ccco1 | -3.26% (inactive)
41 | CCCSc1nc2c(c(=O)[nH]c(=O)n2C)n1CC(O)COc1ccccc1 (stereo unspecified) | 14.1% (active)
42 | COc1ccc(NC2(C#N)CCCCC2)cc1 | -1.99% (inactive)
43 | O=C(O)c1ccccc1C(=O)Nc1cccc([N+](=O)[O-])c1 | 17.2% (active)
44 | O=C(NCCO)Nc1ccc2nc(-c3ccco3)c(-c3ccco3)nc2c1 | 19.4% (active)
45 | COc1ccc(C2NC(=S)NC(C)=C2C(=O)Nc2ccccn2)cc1 (stereo unspecified) | 2.34% (inactive)
46 | CC1(C)C(=O)OC(c2ccccc2)C2(CCCC2)C1=O (stereo unspecified) | -6.73% (inactive)
47 | Cc1cc(-c2ccccc2C(=O)NCc2ccccc2)on1 | 2.22% (inactive)
48 | O=C(NC1CCCCC1)Oc1cc2oc(=O)sc2cc1Br | -0.42% (inactive)

Row | SMILES | inhibition
49 | CCN1CCN(C(=O)NCc2ccccc2)CC1 | -0.69% (inactive)
50 | Cc1ccc(Oc2ccc(OCC(=O)OC3CCS(=O)(=O)C3)cc2)cc1 (stereo unspecified) | -1.4% (inactive)
51 | Cc1ccc(S(=O)(=O)Nc2nccs2)cc1[N+](=O)[O-] | -3.62% (inactive)
52 | Cn1cc(/C=N/NC(=O)c2cc3cc(Br)ccc3o2)c2ccccc21 | -2.19% (inactive)
53 | CCN1C(=O)/C(=C\c2ccc([N+](=O)[O-])s2)C(=O)NC1=S | 92.2% (active)
54 | O=C(/C=C/c1ccco1)Oc1cccc2cccnc12 | 14.7% (active)
55 | CNC(=S)N1CCN(C(=O)c2ccco2)CC1 | 2.06% (inactive)
56 | CCc1cccc(NC(=O)CCS(=O)(=O)c2cccc3nonc23)c1 | 0.23% (inactive)
57 | CCCC(=O)Nc1cc(C(=O)O)ccc1S(=O)(=O)c1ccc(Cl)cc1 | 0.49% (inactive)
58 | CCc1ccc(N2CCN(C(=O)N3CCOCC3)CC2)cc1 | -4.7% (inactive)
59 | CCC(=O)NCc1c(Cl)cccc1-n1cccc1 | -2.25% (inactive)
60 | O=C(CN1CCN(Cc2ccccc2)CC1)N/N=C/c1cccnc1 | 1.02% (inactive)
61 | O=C(c1ccccc1)N1CCN=C1c1ccccc1 | 3.08% (inactive)
62 | COc1ccc(N2CCN(C(CNC(=O)C(=O)NCCCn3ccnc3)c3cccnc3)CC2)cc1 (stereo unspecified) | 4.95% (inactive)
63 | CCOc1ccc(S(=O)(=O)N2CCN(C(=S)NC3CC3)CC2)cc1 | 4.79% (inactive)
64 | O=C1Cn2c(nc3ccccc32)N1c1cccc(C(F)(F)F)c1 | 0.84% (inactive)
65 | Cc1ccc2c(c1)sc1nc(=O)n(-c3ccc(Cl)cc3)c(=O)n12 | 2.07% (inactive)
66 | COc1ccc(N(CC(=O)NN=C2CCCCCCC2)S(=O)(=O)c2ccccc2)cc1Cl | 0.05% (inactive)
67 | COC(=O)c1ccccc1CCC(C)=O | -1.25% (inactive)
68 | C=CCn1c(-c2c(C)nc3cc(C)ccn23)n[nH]c1=S | 0.98% (inactive)
69 | CCOC(=O)C1(C)C=C(Nc2ccc(NC(C)=O)cc2)C(=O)N1c1ccc(NC(C)=O)cc1 (stereo unspecified) | 14.8% (active)
70 | CC(C)(C)S(=O)(=O)c1ccsc1C(=O)O | 0.11% (inactive)
71 | COc1cc(/C=C(\C#N)C(=O)NCC2CCCO2)ccc1OCC(=O)O (stereo unspecified) | -0.12% (inactive)
72 | CCc1ccc(N(CC(=O)NCc2ccc(F)cc2)C(=O)c2csnn2)cc1 | 1.98% (inactive)

Row | SMILES | inhibition
73 | COc1cc(C(=O)Nn2c(O)c(C3=c4ccccc4=NC3=O)sc2=S)ccc1O | 4.03% (inactive)
74 | Cc1ccc(C)n1-c1sc2c(c1C(=O)O)CCCC2 | 11.2% (inactive)
75 | CCn1c2ccccc2c2cc(NC(=O)CSc3nnc(-c4cccc(OC)c4)n3N)ccc21 | 14.2% (active)
76 | COc1ccc(C(=O)C2CCCN(C(=O)Cc3c(C)noc3C)C2)cc1OC (stereo unspecified) | -6.51% (inactive)
77 | CCN1CCN(c2cc3c(nn2)Oc2ccccc2N3C)CC1 | 0.59% (inactive)
78 | CCN(CC)C(=O)c1[nH]cnc1C(=O)N[C@@H](C)C(=O)OC(C)(C)C | -5.07% (inactive)
79 | COc1cccc(-c2cc(-c3cccnc3)nc(N)c2C#N)c1 | 2.15% (inactive)
80 | O=c1c2[nH]c3cccc(Cl)c3c2ncn1CCN1CCCCC1 | 0.41% (inactive)
81 | CCOC(=O)C1=C(C)C(c2ccc(OC)cc2)NC(=O)N1 (stereo unspecified) | -6.08% (inactive)
82 | O=C(CSc1nc2ccccc2[nH]1)Nc1ccccc1N1CCOCC1 | 2.16% (inactive)
83 | O=C(CSc1ccccn1)N/N=C/c1cc([N+](=O)[O-])ccc1O | 4.16% (inactive)
84 | COc1cc(/C=N/n2c(-c3n[nH]c4c3CCC4)n[nH]c2=S)ccc1O | 1.56% (inactive)
85 | COC(=O)c1cc(C#N)c(Oc2ccc(OC)cc2)nc1C | 8.02% (inactive)
86 | CN(C)c1ccc(-c2nc3ccccc3n2C)cc1 | 3.52% (inactive)
87 | CCOc1cccc(NC(=O)/C(C#N)=C/c2cccnc2)c1 | 13.3% (active)
88 | Cn1cccc1/C=C1\SC(=S)N(NC(=O)c2ccccc2O)C1=O | 0.05% (inactive)
89 | CCOC(=O)C1=C(N)OC2=C(C(=O)CCC2)C12C(=O)N(C)c1ccccc12 (stereo unspecified) | 2.06% (inactive)
90 | COC(=O)Cc1ccc(NC(=S)NCCO)cc1 | -2% (inactive)
91 | O=C(O)c1cc(-c2ccc(/C=C3\NC(=O)N(c4ccccc4)C3=O)o2)ccc1Cl | 13.6% (active)
92 | S=c1[nH]nc(-c2ccccc2)n1/N=C/C=C/c1ccco1 | 6.1% (inactive)
93 | O=C1NC(=O)/C(=C/c2ccc(O)cc2)S1 | 2.35% (inactive)
94 | CCN(c1ccc(NS(=O)(=O)c2cc(Cl)ccc2Cl)cc1)C(C)C | -7.63% (inactive)
95 | COc1cc(OC)c(-c2c3cc(O)c(=O)cc-3oc3cc(O)c(O)cc23)cc1OC | 8.01% (inactive)
96 | CC(O)CCC(=O)NNC(=S)Nc1ccccc1 (stereo unspecified) | 2.51% (inactive)
